# Screening data (PubChem)
# Only some compounds are listed: those with a hit (about 2.6% of all), similar ones and a draw of the others.
# TWEAK-Fn14 inh = inhibitors of TWEAK-Fn14 signaling, primary screen, luciferase reporter cells, uHTS; TWEAK-stimulated Fn14 reporter cells, luciferase luminescence, 8 h; inhibition, % at 10 µM; 360,000 tested, 2% active; AID 1159606, 2016; in the data active means inhibition above about 50%
# HSP90 refold inh = HSP90 inhibitors, primary screen, cell lysate, luminescence; Heat shock protein HSP 90 (rabbit reticulocyte lysate; luciferase refolding); Rabbit reticulocyte lysate, luciferase refolding luminescence, 3 h; inhibition, % at 5.6 µM; 290,000 tested, 0.91% active; AID 1789, 2009;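 active means inhibition above the screen-wide mean plus 3 SD, computed separately per campaign, cut at about 16% in these data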;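 further: 0% = DMSO wells and 100% = 60 µM geldanamycin wells; inhibitors lower the luminescence because luciferase stays unfolded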
# TROY NFkB inh = inhibitors of TROY-driven NF-kB signaling, primary screen, Q293 LMP1-TROYcd cells, NF-kB luciferase, uHTS; Q293 LMP1-TROYcd NF-kB luciferase reporter, 4 h; inhibition, % at 10 µM; 360,000 tested, 0.98% active; AID 1347056, 2019;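 active means compounds whose plate-normalised and pattern-corrected inhibition of the luciferase reporter signal at the single screening dose is 50% or more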
# EBV LMP1 NFkB = EBV LMP1-driven NF-kappaB luciferase reporter inhibitors, primary screen, cell-based, luminescence, single point; LMP1-induced NF-kappaB luciferase reporter cells; 350,000 tested, 0.69% active; inhibition, % at 12.5 µM; AID 504558, 2011; in the data active means inhibition above about 41%; inconclusive means no clear call, values can overlap the other calls;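 further: 0% = neutral control wells and 100% = reference inhibitor control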
# aDG glyco act = activators of alpha-DG glycosylation, primary screen, uHTS, Pro5-aDG cells, AlphaScreen. alpha-DG glycosylation AlphaScreen (IIH6); 0% Pro5, 100% B10-LARGE cell signal. activation, % at 10 µM. 360,000 tested, 0.22% active;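 active means activation of at least 8% versus controls, or a plate z-score of at least 8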;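 further: Pro5 are CHO cells carrying HIG-tagged alpha-DG that lacks glycosylation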
# LGR2 inh = inhibitors of bursicon-induced LGR2 CRE-luciferase signal, primary screen, cell-based, HEK293, CRE-luciferase reporter, bursicon stimulation | Drosophila bursicon receptor LGR2 (rickets) | inhibition, % at 9.99 µM | bursicon-stimulated, 4 h | 380,000 tested, 0.35% active | AID 720647, 2013;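 active means drop in luminescence signal, shown as inhibition above about 50% in the replicate tests, limit read from the data, passing the limit was not always enough; inconclusive means probably only some replicates passing the limit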;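 further: agonist challenge used bursicon conditioned medium at about half maximal strength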
# An asterisk follows results filed as active; u = inconclusive; x = not tested or not shown; ! = a repeat was not active.
SMILES,TWEAK-Fn14 inh,HSP90 refold inh,TROY NFkB inh,EBV LMP1 NFkB,aDG glyco act,LGR2 inh
COc1ccccc1NC(=O)c1c(Nc2ccccc2C)sc(C(=O)Nc2cccc(Cl)c2)c1N,86*,-5,22,43*,3,12
Oc1ccc(-c2n[nH]c(=S)n2-c2ccc3c(c2)OCCO3)c(O)c1,52*,16*,-5,26,0,22
O=C1c2cccc(OCC(=O)N3CCCc4ccccc43)c2CCN1Cc1ccc(Br)cc1,79*,6,36,15,0,-1
Cc1cc(C)c(S(=O)(=O)NCc2ccncc2)c(C)c1,18,4,10,10,6.3*,x
OCc1cccc[n+]1Cc1ccccc1,-1,x,60*,3,0,x
Cc1cccc(N2CCCn3c2nc2c3c(=O)n(CCN3CCOCC3)c(=O)n2C)c1,108*,-4,11,8,0,x
COc1ccc(-c2nc(-c3cccnc3)no2)cc1OC,84*,-4,-31,-7,0,-57
Cc1sc2ncnc(N/N=C/c3ccccc3O)c2c1C,8,3,-57,43*,0,-1
CC(=O)NC[C@H]1[C@@H](c2ccc(C#CC(C)C)cc2)[C@@H](CO)N1C(=O)C1CC1,x,x,x,x,x,9
CNC(=O)C[C@@H]1CC[C@H]2[C@@H](COc3ccc(NC(=O)c4ccc(F)cc4)cc3C(=O)N2C)O1,x,x,x,x,x,5
Cc1noc(C)c1NC(=O)Nc1ccc2c(c1)C(=O)N([C@H](C)CO)C[C@H](C)[C@H](CN(C)S(=O)(=O)c1cn(C)cn1)OCCCC[C@H](C)O2,x,x,x,x,x,2
COc1cc(/C=C/c2ccc3cccc(O)c3n2)cc(Cl)c1OC,-22,-3,-11,1,2.5*,-49
Cc1ccc(N(Cc2cc3ccccc3[nH]c2=O)C(=O)c2ccco2)c(C)c1,0,0,24,40*,0,x
Cc1ccc(CS(=O)Cc2ccc(C(=O)N3CCN(c4cccc(C)c4C)CC3)o2)cc1 (stereo not drawn),13,x,57*,0,0,1
C[C@H](CO)N1C[C@H](C)[C@H](CN(C)C(=O)Nc2ccc3c(c2)OCO3)Oc2ccc(NC(=O)CCC(F)(F)F)cc2CC1=O,x,x,x,x,x,13
CCOC(=O)C1=C(COCCN)NC(C)=C(C(=O)OC)C1c1ccccc1Cl (stereo not drawn),3,x,66*!,-4,0,18
O=C(C[C@@H]1CC[C@H]2[C@@H](COC[C@H](O)CN2C(=O)c2cnccn2)O1)NCc1ccc(F)cc1,x,x,x,x,x,12
Cc1ccccc1CNC(=O)/C=C\C(=O)O,1,5,75*,1,0,-21
CC(C)CCCCCCCCCCCCC(=O)NCC(=O)NC1C(O)C(O)C(Nc2ncnc3nc[nH]c23)OC1C(O)CO (stereo not drawn),97*,x,72*,88*,0,x
c1ccc(N2CCN(c3nnnn3-c3ccccc3)CC2)cc1,-7,0,-4,2,0,x
CC(C)(C)c1ccc(Oc2ccc(NC(=O)c3ccco3)cn2)cc1,78*,-1,12,-99,0,13
C=C1C(=O)[C@]23C[C@H]1CCC2[C@@]1(C)C(C[C@@H]3O)[C@](C)(C(=O)OC)CC[C@@H]1O (stereo partly drawn),98*,x,59*,x,0,69*
NC(=O)CSc1nc2c(c(=O)n1-c1ccccc1)C1(CCCCC1)Cc1ccccc1-2,37,3,44,5,0,16
COc1cc(/C=C/C(=O)c2ccc([N+](=O)[O-])o2)ccc1O,97*,x,52*,-21,0,24
O=C(C[C@@H]1CC[C@H]2[C@@H](COC[C@H](O)CN2Cc2nccs2)O1)NCc1ccccc1Cl,x,x,x,x,x,8
SMILES,TWEAK-Fn14 inh,HSP90 refold inh,TROY NFkB inh,EBV LMP1 NFkB,aDG glyco act,LGR2 inh
COC1=C(OC)C(=O)C(Sc2ccc3ccccc3c2)=CC1=O,58*,x,8,3,0,-17
CCOC(=O)Cc1csc(NC(=O)c2c(O)c3ccccc3n(CC(C)C)c2=O)n1,54*,3,36,9,0,15
COc1ccc(C2CC(c3ccccc3)=NN2c2ccc(S(N)(=O)=O)cc2)cc1OC (stereo not drawn),-1,4,3,-1,2,-8
Cn1c(=O)c(C(=O)Nc2ccccn2)c(O)c2ccccc21,56*,-1,30,-7,2,x
COc1ccc(-c2csc(NC(=O)c3c(OC)cccc3OC)n2)cc1,-14,2,9,7,0,24
Cc1ccc(C)c(NC(=O)CSc2nc3nc(-c4cccs4)cc(C(F)(F)F)c3c(=O)[nH]2)c1,7,0,53*,-10,0,-1
COc1ccc(C)cc1N=Nc1ccc(O)c2ncccc12,-103,-2,0,86*,0,30
C[C@@H]1CN([C@@H](C)CO)C(=O)c2cc(C#CC3CCCCC3)cnc2O[C@@H]1CN(C)S(=O)(=O)c1ccccc1,x,x,x,x,x,0
COc1ccc(NC(=O)Nc2ccc3c(c2)C(=O)N([C@@H](C)CO)C[C@@H](C)[C@@H](CN(C)Cc2ccccc2)O3)cc1,x,x,x,x,x,-6
COc1ccc(C(=O)Oc2c(C)occc2=O)cc1OC,-1,-3,-9,2,0,x
O=C(C[C@@H]1CC[C@H](NC(=O)CN2CCOCC2)[C@H](CO)O1)NC1CCC1,x,x,x,x,x,-20
C[C@@H]1CN([C@@H](C)CO)C(=O)c2cc(-c3cccc(F)c3)cnc2O[C@H]1CN(C)C(=O)C1CCCCC1,x,x,x,x,x,-2
CCOc1cccc2cc(-c3csc(NC(=O)CCC(=O)NCCCN4CCC(C)CC4)n3)c(=O)oc12,x,-3,x,x,x,x
Cc1ccc(NC(=O)Cn2nc(C)c3ccccc3c2=O)cc1,72*,0,x,0,0,x
O=C(CSc1ccc(-c2nc3ccccc3[nH]2)cn1)Nc1ccc(S(=O)(=O)N2CCCC2)cc1,52*,-3,18,-33,0,-29
C[C@H]1CN([C@@H](C)CO)C(=O)c2cc(NC(=O)Nc3ccc4c(c3)OCO4)ccc2O[C@H]1CN(C)S(C)(=O)=O,x,x,x,x,x,3
C[C@@H]1CCCCO[C@@H](CN(C)C(=O)Cc2ccccc2)[C@@H](C)CN([C@H](C)CO)C(=O)c2cc(NC(=O)Cc3ccccc3)ccc2O1,x,x,x,x,x,3
CC1=C(C(=O)OCc2ccc3c(c2)OCO3)C(c2ccc(O)c([N+](=O)[O-])c2)NC(=O)N1 (stereo not drawn),71*,0,44,12,0,-2
O=C(CCl)NC1CCCc2ccccc21 (stereo not drawn),50*,-2,0,-1,1,8
NC(=O)c1cc([N+](=O)[O-])ccc1NCc1ccc(N)cc1,84*,x,67*,49*,0,-13
Cc1ccc(-c2csc3ncnc(N4CCc5ccccc5C4)c23)cc1,78*,1,58*,4,0,18
Cc1noc(C)c1NC(=O)Nc1ccc2c(c1)CC(=O)N([C@@H](C)CO)C[C@@H](C)[C@@H](CN(C)Cc1ccc(-c3ccccc3)cc1)O2,x,x,x,x,x,-7
CC1=C(C(=O)OCc2ccc3c(c2)OCO3)C(c2ccccc2OCc2ccccc2)NC(=O)N1 (stereo not drawn),41,8,33,-4,0,10
CC(=O)Nc1cccc(NC(=O)/C=C/c2ccc(S(=O)(=O)N3CCOCC3)cc2)c1,12,x,1,-8,0,3
